log2 fold change data for 15 targets are collected here from the supplement of paper PMC10849652.

The full data set covers some 8,800 targets. This sample favours those with a hit. About 0.5% of all pairs of compound and target were hits. Unmarked numbers belong to inactive results.

Assay in all cases: log2 fold change, soluble protein after heating vs DMSO (PISA); higher = thermal stabilisation; K562 lysate, 10 uM; active = over 0.2 and 3.5 SD of the protein, either way, in both replicates (recomputed)
Compound in one assay: Cc1cn(-c2cc(NC(=O)c3ccc(C)c(Nc4nccc(-c5cccnc5)n4)c3)cc(C(F)(F)F)c2)cn1 [nilotinib]
In a few lines: (§1)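 A 30 min treatment with 10 μM compound was applied to crude K562 extract at 1 mg/mL protein in PBS pH 7.4 with 1 mM MgCl2. Heating for 3 min spanned 48°C-58°C, after which aliquots were pooled, adjusted to 0.5% NP-40 at 4°C and spun at 21,000xg for 90 min. TMTpro 16plex LC-MS/MS of the supernatant, with channel sums equalised, gave values recorded as log-two fold change in thermal stability against solvent controls, from duplicates.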

Compound in assay [1]: Cc1nc(Nc2n[nH]c3c2CN(C(=O)N[C@H](CN(C)C)c2ccccc2)C3(C)C)c2sccc2n1
In a few lines:
as §1

Compound in another assay: Cc1nc(Nc2ncc(C(=O)Nc3c(C)cccc3Cl)s2)cc(N2CCN(CCO)CC2)n1 [dasatinib]
The procedure, abridged:
as §1

Compound in assay [2]: Cc1ncc(-c2ccnc(Nc3ccc(S(C)(=O)=O)cc3)n2)n1C(C)C
The procedure, abridged: as §1

Compound in assay [3]: Cn1cc(-c2ccc3c(c2)CCN3C(=O)Cc2cccc(C(F)(F)F)c2)c2c(N)ncnc21
In a few lines:
as §1

Compound in a further assay: Cn1cc(CNCC2CCN(c3ncc(C(=O)NO)cn3)CC2)c2ccccc21 [quisinostat]
The procedure, abridged: as §1

Compound in another assay: Cn1cncc1[C@@](N)(c1ccc(Cl)cc1)c1ccc2c(c1)c(-c1cccc(Cl)c1)cc(=O)n2C [tipifarnib]
The procedure, abridged: as §1

Compound in assay [4]: NC(=O)Nc1cc(-c2cccc(F)c2)sc1C(=O)N[C@H]1CCCNC1
In a few lines:
as §1

Compound in assay [5]: NC(=O)c1cnc(N[C@@H]2CCCC[C@@H]2N)nc1Nc1cccc(-n2nccn2)c1
The procedure, abridged:
as §1

Compound in assay [6]: NC1(c2ccc(-c3nc4ccn5c(=O)[nH]nc5c4cc3-c3ccccc3)cc2)CCC1
The procedure, abridged:
as §1

Chain of UniProt Q9Y2X7 (Q9Y2X7 whole entry, looked up): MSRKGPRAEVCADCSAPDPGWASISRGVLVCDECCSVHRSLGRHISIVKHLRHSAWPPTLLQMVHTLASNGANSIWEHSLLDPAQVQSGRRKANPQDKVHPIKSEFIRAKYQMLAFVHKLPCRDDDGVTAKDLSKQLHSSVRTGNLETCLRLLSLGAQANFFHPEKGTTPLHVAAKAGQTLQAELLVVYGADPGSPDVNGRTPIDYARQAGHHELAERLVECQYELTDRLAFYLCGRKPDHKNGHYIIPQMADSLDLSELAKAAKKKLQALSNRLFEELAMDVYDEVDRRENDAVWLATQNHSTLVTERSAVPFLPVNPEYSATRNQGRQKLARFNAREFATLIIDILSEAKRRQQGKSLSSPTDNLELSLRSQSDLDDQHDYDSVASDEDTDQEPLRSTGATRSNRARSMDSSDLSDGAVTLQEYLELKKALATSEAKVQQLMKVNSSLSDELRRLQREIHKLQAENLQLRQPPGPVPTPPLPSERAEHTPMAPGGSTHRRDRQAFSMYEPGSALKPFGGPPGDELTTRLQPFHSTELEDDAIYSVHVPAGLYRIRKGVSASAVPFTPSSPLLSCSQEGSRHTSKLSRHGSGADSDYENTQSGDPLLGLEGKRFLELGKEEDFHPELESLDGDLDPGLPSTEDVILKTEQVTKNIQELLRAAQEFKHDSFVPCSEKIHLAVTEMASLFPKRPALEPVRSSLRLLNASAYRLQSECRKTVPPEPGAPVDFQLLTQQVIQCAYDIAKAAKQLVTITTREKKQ
Chain of UniProt Q14103 (Q14103 whole entry, looked up): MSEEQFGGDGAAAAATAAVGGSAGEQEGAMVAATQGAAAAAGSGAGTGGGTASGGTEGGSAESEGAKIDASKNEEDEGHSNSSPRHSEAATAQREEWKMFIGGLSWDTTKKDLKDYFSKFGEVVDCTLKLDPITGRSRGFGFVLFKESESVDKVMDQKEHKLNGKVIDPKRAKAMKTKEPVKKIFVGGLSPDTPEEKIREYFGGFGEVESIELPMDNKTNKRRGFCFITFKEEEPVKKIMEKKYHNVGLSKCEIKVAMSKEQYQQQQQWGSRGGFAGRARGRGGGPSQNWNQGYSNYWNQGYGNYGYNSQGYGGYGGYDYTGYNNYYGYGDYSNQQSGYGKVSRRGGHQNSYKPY
Chain of UniProt P49841 (P49841 whole entry, looked up): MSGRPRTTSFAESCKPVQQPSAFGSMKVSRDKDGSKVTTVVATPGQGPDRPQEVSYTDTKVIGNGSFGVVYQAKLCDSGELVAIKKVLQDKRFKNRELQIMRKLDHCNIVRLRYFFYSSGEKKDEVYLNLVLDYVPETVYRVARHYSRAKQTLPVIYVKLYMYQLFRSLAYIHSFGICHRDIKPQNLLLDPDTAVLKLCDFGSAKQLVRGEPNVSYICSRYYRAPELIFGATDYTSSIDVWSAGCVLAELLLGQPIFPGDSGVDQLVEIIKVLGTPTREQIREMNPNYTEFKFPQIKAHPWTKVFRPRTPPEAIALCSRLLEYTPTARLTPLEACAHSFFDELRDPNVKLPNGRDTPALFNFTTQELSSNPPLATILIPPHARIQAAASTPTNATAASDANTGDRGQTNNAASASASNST
Chain of UniProt Q13418 (Q13418 whole entry, looked up): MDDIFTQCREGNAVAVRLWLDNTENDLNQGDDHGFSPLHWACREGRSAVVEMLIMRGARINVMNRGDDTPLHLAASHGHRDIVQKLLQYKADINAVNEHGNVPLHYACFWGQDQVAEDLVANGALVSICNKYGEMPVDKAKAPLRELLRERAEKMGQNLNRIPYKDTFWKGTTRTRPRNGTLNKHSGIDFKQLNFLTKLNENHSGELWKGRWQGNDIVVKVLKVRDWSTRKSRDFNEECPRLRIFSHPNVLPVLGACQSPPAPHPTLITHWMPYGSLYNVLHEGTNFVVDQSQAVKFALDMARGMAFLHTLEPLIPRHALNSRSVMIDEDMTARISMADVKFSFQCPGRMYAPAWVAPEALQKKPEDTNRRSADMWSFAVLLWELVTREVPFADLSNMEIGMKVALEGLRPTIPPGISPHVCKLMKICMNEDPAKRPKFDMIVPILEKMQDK
Chain of UniProt P62873 (P62873 whole entry, looked up): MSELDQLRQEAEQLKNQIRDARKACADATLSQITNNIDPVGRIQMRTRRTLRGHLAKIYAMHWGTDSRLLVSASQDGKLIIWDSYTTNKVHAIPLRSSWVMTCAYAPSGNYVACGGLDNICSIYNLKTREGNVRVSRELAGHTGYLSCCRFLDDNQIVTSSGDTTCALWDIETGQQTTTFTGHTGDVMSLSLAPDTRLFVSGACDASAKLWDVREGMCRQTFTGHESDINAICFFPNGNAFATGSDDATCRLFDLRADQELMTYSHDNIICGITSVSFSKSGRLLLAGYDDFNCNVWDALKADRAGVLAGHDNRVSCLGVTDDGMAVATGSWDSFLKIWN
Chain of UniProt Q9NVX7 (Q9NVX7 whole entry, looked up): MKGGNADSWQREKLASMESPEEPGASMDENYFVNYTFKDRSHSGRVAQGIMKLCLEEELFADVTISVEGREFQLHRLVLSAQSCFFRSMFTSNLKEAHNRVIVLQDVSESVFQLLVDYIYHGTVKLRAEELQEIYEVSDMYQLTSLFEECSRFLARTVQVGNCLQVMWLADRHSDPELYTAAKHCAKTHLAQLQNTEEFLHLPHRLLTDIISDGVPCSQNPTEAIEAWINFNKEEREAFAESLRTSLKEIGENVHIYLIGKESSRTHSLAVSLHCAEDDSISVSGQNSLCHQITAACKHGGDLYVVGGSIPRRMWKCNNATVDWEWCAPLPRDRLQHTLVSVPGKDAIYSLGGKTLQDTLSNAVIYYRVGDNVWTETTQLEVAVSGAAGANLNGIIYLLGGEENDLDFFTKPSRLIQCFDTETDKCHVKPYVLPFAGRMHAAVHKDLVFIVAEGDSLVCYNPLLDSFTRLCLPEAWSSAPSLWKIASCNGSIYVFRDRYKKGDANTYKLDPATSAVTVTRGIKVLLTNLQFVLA
Chain of UniProt Q6P9B9 (Q6P9B9 whole entry, looked up): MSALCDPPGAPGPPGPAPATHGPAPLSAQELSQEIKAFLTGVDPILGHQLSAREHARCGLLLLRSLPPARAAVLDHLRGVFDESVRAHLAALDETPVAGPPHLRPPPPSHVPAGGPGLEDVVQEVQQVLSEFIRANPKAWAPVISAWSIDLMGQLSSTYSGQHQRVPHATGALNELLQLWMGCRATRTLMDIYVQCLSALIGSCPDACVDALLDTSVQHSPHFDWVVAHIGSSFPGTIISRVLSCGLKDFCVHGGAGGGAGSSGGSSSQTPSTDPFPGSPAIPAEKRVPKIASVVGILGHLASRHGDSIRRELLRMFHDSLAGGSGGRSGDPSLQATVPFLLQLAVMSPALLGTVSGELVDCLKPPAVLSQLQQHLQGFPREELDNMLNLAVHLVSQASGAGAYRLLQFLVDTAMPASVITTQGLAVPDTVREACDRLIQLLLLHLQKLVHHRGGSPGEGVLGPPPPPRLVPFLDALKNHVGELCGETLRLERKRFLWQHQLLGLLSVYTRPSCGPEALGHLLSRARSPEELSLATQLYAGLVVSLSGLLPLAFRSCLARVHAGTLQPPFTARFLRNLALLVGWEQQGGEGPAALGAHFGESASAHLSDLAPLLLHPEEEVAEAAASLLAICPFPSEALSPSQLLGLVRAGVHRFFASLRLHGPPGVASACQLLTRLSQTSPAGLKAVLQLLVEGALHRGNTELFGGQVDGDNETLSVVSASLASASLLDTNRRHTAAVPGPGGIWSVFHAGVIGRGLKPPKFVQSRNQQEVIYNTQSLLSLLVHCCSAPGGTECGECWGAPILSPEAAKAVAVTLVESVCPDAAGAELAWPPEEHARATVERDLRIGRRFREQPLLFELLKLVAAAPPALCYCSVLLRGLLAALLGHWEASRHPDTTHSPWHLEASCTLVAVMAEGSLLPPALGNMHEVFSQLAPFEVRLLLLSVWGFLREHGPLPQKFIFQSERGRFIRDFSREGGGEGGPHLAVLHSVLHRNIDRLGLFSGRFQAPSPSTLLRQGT
Chain of UniProt Q68CZ6 (Q68CZ6 whole entry, looked up): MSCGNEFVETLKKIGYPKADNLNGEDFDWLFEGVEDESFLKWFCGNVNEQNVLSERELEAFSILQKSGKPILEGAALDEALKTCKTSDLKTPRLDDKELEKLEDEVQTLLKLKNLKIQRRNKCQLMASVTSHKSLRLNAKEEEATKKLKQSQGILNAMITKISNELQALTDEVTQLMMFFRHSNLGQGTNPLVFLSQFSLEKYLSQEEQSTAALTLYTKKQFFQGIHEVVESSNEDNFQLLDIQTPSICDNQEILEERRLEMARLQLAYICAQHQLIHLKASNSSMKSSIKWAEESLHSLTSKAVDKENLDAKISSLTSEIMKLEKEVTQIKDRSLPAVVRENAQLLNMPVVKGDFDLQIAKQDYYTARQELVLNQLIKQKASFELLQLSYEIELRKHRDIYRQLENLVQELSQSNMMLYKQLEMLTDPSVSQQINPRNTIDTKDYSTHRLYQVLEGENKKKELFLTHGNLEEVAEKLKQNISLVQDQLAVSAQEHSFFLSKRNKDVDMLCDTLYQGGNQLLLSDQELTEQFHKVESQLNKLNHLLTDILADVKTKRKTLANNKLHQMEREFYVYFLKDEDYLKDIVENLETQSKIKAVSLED
Chain of UniProt P17096 (P17096 whole entry, looked up): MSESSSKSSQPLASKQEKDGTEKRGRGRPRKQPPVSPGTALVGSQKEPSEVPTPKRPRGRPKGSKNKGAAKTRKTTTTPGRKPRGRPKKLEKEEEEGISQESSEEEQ
Chain of UniProt P04792 (P04792 whole entry, looked up): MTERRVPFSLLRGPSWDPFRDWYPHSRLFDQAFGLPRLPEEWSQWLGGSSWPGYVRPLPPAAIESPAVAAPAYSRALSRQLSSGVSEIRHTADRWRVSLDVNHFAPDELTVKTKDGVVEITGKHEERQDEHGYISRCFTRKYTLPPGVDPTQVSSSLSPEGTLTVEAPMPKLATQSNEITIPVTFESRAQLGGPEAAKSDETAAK

As for HSPB1 (UniProt P04792), the log2 fold change with nilotinib was -0.001; in [1], 0.003; in the assay with dasatinib, -0.032; in assay [2], 0.012; in assay [3], 0.015; in the assay with quisinostat, 0.025. Further, the log2 fold change in the assay with tipifarnib is -0.006; in assay [4], 0.006; in assay [5], 0; in assay [6], 0.006.

GSK3B isoform 2 (UniProt P49841): the log2 fold change with nilotinib was -0.06; in assay [1], 0.576; with dasatinib, -0.023; in [2] it was 0.64 (active); in assay [3] it was -0.028; in the assay with quisinostat, -0.084. Besides, the log2 fold change in the assay with tipifarnib was 0.003; in [4] it was 0; in assay [5], 0.061; in assay [6] it was -0.039.

With INTS5 (UniProt Q6P9B9), the log2 fold change is 0.11 with nilotinib; -0.093 in assay [1]; -0.012 with dasatinib; 0.062 in assay [2]; 0.055 in [3]; -0.002 with quisinostat. In addition, the log2 fold change with tipifarnib was 0.294; in [4], 0.043; in [5] it was -0.064; in [6], 0.081.

For the target GSE1 (UniProt Q14687), the log2 fold change in the assay with nilotinib was -0.017; in assay [1], 0.007; with dasatinib it was -0.064; in assay [2], 0.036; in assay [3], -0.005; with quisinostat, -0.093. Also, the log2 fold change in the assay with tipifarnib is -0.02; in assay [4], 0.059; in [5], 0.012; in assay [6] it was 0.029.

As for GNB1 (UniProt P62873), the log2 fold change with nilotinib is 0.075; in assay [1], 0.057; with dasatinib, -0.078; in [2] it was 0.098; in assay [3], -0.029; with quisinostat, 0.107. For the same target, the log2 fold change was 0.019 in the assay with tipifarnib, -0.137 in assay [4], -0.027 in [5] and -0.018 in assay [6].

With ILK (UniProt Q13418), the log2 fold change was 0.01 with nilotinib; -0.066 in assay [1]; 0.071 in the assay with dasatinib; 0 in assay [2]; 0.014 in [3]; -0.076 with quisinostat. For the same target, the log2 fold change was -0.001 with tipifarnib, 0.097 in [4], -0.022 in assay [5] and -0.036 in [6].

For the target HMGA1 (UniProt P17096), the log2 fold change in the assay with nilotinib is 0.035; in assay [1] it was 0.039; with dasatinib, -0.012; in assay [2] it was 0.014; in assay [3], -0.08; in the assay with quisinostat, -0.018. Besides, the log2 fold change is 0.032 in the assay with tipifarnib, -0.004 in assay [4], -0.025 in assay [5] and -0.059 in assay [6].

With IRS2 (UniProt Q9Y4H2), the log2 fold change in the assay with nilotinib is -0.05; in assay [1], -0.044; with dasatinib, -0.018; in assay [2] it was -0.071; in assay [3], -0.074; in the assay with quisinostat, -0.15. The log2 fold change with tipifarnib was -0.071; in assay [4], 0.142; in assay [5], 0.062; in assay [6] it was 0.112.

On to INTS14 (UniProt Q96SY0), for which the log2 fold change with nilotinib is 0.024; in [1], 0.023; with dasatinib, -0.038; in assay [2] it was -0.023; in assay [3], -0.004; with quisinostat, -0.018. For the same target, the log2 fold change in the assay with tipifarnib was -0.004; in assay [4], -0.01; in assay [5], -0.026; in [6], -0.011.

As to IMPDH2 (UniProt P12268), the log2 fold change is 0 with nilotinib; -0.009 in assay [1]; -0.036 with dasatinib; -0.009 in assay [2]; 0.004 in assay [3]; -0.073 with quisinostat. Also, the log2 fold change was 0.029 with tipifarnib, 0.006 in assay [4], -0.016 in assay [5] and 0.031 in assay [6].

On to GUSB (UniProt P08236), for which the log2 fold change with nilotinib is 0.028; in assay [1] it was -0.067; in the assay with dasatinib, 0.007; in assay [2], -0.026; in assay [3] it was -0.002; with quisinostat it was -0.109. For the same target, the log2 fold change with tipifarnib was -0.066; in assay [4], -0.041; in assay [5], 0.001; in [6] it was -0.01.

Turning to KBTBD4 isoform 2 (UniProt Q9NVX7), the log2 fold change with nilotinib was 0.063; in assay [1], -0.019; in the assay with dasatinib it was -0.017; in assay [2], -0.086; in assay [3], -0.022; in the assay with quisinostat it was -0.038. In addition, the log2 fold change was 0.154 in the assay with tipifarnib, 0.086 in assay [4], -0.018 in assay [5] and -0.039 in [6].

On to HNRNPD isoform 2 (UniProt Q14103), for which the log2 fold change was -0.047 with nilotinib; 0 in assay [1]; -0.02 in the assay with dasatinib; 0.009 in assay [2]; -0.05 in [3]; 0.139 with quisinostat. The log2 fold change in the assay with tipifarnib is 0.029; in assay [4] it was -0.025; in [5], 0.015; in [6] it was -0.008.

For the target HAUS3 (UniProt Q68CZ6), the log2 fold change with nilotinib is 0.02; in assay [1], -0.027; with dasatinib, -0.075; in assay [2] it was 0.008; in [3], 0.003; with quisinostat it was -0.059. Further, the log2 fold change with tipifarnib was -0.045; in assay [4] it was 0.017; in assay [5], -0.015; in assay [6], -0.038.

For GIT1 (UniProt Q9Y2X7), the log2 fold change with nilotinib is 0.03; in assay [1] it was -0.062; with dasatinib it was -0.05; in assay [2], -0.042; in assay [3], 0.036; in the assay with quisinostat, -0.045. The log2 fold change was -0.086 with tipifarnib, 0.035 in assay [4], -0.007 in assay [5] and -0.026 in assay [6].
